Values joined by “and” are separate entries in the source; they are usually repeats but may differ in a detail not shown here. Equal entries are not always repeated. The whole screen tested about 18,000 compounds, of which about 750 (4.2%) were called active. Inconclusive results (about 13%) are left out. The call rests on the fitted dose curve; tested in HEK293 cells. The sample as a whole holds a higher share of actives than the screen did. Some structures have more than one record in an assay (separate samples or runs), and their calls can disagree.
Assay: qHTS for Inhibitors of binding or entry into cells for Lassa Virus
Details: Lassa virus pseudotyped entry inhibition, cell-based qHTS; series mostly up to 49.2 µM; activity change, negative = inhibition: at the top concentration
On the % scale 0 is the no-effect control and ±100 the full control effect; potency means the concentration at half of the fitted maximal effect.

SMILES | activity change, negative = inhibition | Potency
Fc1cccc(/C=N\N=C/c2cccc(F)c2)c1 | 2.67% (inactive) | 
CNCC[C@H](Oc1ccc(C(F)(F)F)cc1)c1ccccc1 |  | inactive and 28.2 µM (active)
Nc1ncnc2c1ncn2C1CC(O)C(CO)O1 (configuration not stated) | inactive | 
CCCCC/C=C\C[C@H](O)/C=C/C=C/C=C/[C@@H](O)CCCC(=O)O | 6.82% (inactive) | 
CC(C)C[C@@H](CC(=O)N[C@@H](CCC(=O)O)CC(=O)O)NC(=O)[C@@H]1CCCC[C@H]1NC(=O)C[C@@H](NC(=O)C[C@H](Cc1c[nH]c2ccccc12)NC(=O)[C@@H]1CCCC[C@H]1N)C(C)C | -0.613% (inactive) | 
CCCCC[C@H](O)/C=C/[C@@H]1[C@@H](CC(=O)CCC(=O)O)[C@@H](O)C[C@H]1O | -8.8% (inactive) | 
CC(O)(COc1ccccc1)c1ccc2c(c1)CN(Cc1cn[nH]c1-c1ccc(F)cc1)CCO2 (configuration not stated) | -20.1% (inactive) | 
COC(=O)C1=C(C(=O)OC)[C@@H]2N(C)c3ccccc3[C@@]23C[C@@H](C(=O)OC)N(C(=O)c2ccco2)C3=N1 | 11.9% [at 8.59 µM] (inactive) | 
CCOC(=O)[C@H](CCc1ccccc1)N[C@@H](C)C(=O)N1CC2(C[C@H]1C(=O)O)SCCS2 | -3.33% (inactive) | 
COc1cccc([C@@H]2Oc3ccc(Br)cc3C(=O)[C@H]2OC(=O)NCCc2ccc(OC)c(OC)c2)c1 | 33% (inactive) | 
CCCN(C/C=C/I)C1CCc2ccc(O)cc2C1 (configuration not stated) | 3.69% (inactive) | 
CN1CCCCCC1C(=O)NCCN1Cc2ccccc2OC(c2ccsc2)C1 (configuration not stated) | 4.6% (inactive) | 
C[C@@H]1C[C@H]2CC[C@H](O2)[C@H](C)C(=O)O[C@@H](C)C[C@@H]2CC[C@@H](O2)[C@@H](C)C(=O)O[C@H](C)C[C@H]2CC[C@H](O2)[C@H](C)C(=O)O[C@@H](C)C[C@@H]2CC[C@@H](O2)[C@@H](C)C(=O)O1 |  | 0.562 µM (active)
CC1(C)S[C@@H]2[C@H](N=CN3CCCCCC3)C(=O)N2[C@H]1C(=O)O | 3.64% (inactive) | 
CCCC1C(=O)N2C(N(C)C)=Nc3ccc(C)cc3N2C1=O (configuration not stated) | -4.84% [at 17.8 µM] (inactive) | 
CC(=O)OC[C@H]1O[C@H](C#CCCCc2ccccc2)C=C[C@H]1OC(C)=O | -26.7% [at 8.59 µM] (inactive) | 
C=CCOC(=O)C(=C)C | -1% (inactive) | 
CO[C@H]1C=CO[C@@]2(C)Oc3c(C)c(O)c4c(O)c(c(/C=N/N5CCN(C)CC5)c(O)c4c3C2=O)NC(=O)/C(C)=C\C=C[C@H](C)[C@H](O)[C@@H](C)[C@@H](O)[C@@H](C)[C@H](OC(C)=O)[C@@H]1C | -2.8% (inactive) | 
Nc1nccc(-c2c(-c3ccc(F)cc3)ncn2CCCN2CCOCC2)n1 | 97% (inactive) | 
CC(C)c1ccc2c(c1)c(SC(C)(C)C)c(CC(C)(C)C(=O)O)n2Cc1ccc(Cl)cc1 |  | 25.1 µM (active)
C[C@@H]1CC[C@H]2C(=O)N(Cc3ccc(Cl)cc3)C[C@@H](O)CN2[C@@H]1c1cccc(Br)c1 | 6.98% [at 8.59 µM] (inactive) | 
CC[C@H](C)[C@H](NC(=O)[C@H](CCCNC(=N)N)NC(=O)[C@H](CCCNC(=N)N)NC(=O)[C@H](CC(C)C)NC(=O)[C@H](Cc1ccccc1)NC(=O)CNC(=O)CNC(=O)[C@@H](N)Cc1ccc(O)cc1)C(=O)N[C@@H](CCCNC(=N)N)C(=O)N1CCC[C@H]1C(=O)N[C@@H](CCCCN)C(=O)N[C@@H](CC(C)C)C(=O)N[C@@H](CCCCN)C(=O)N[C@@H](Cc1c[nH]c2ccccc12)C(=O)N[C@@H](CC(=O)O)C(=O)N[C@@H](CC(N)=O)C(=O)N[C@@H](CCC(N)=O)C(=O)O | 2.04% (inactive) | 
CCCCCCCCCCCC(=O)O[C@H](CC(=O)O)C[N+](C)(C)C | -5.17% (inactive) | 
Cc1csc(-c2coc3cc(O[C@@H]4O[C@H](CO)[C@@H](O)[C@@H](O)[C@H]4O)ccc3c2=O)n1 | 28% (inactive) | 
CC(O)[C@@H](N)C(=O)O (some centres not stated) | -10.8% (inactive) | 
CC(=O)Oc1c2c(c3c(c1CC=C(C)C)O[C@@]14C(=CC5CC1C(C)(C)OC4(C/C=C(\C)C(=O)O)C5=O)C3=O)OC(C)(CCC=C(C)C)C=C2 (some centres not stated) |  | 6.31 µM (active)

SMILES | activity change, negative = inhibition | Potency
CC1=C[C@H]2c3ccccc3C[C@H]2CO[C@]12C(=O)N(Cc1ccc(Br)cc1)c1ccccc12 | 16.7% [at 8.59 µM] (inactive) | 
Oc1c(Cl)cc(Cl)c(Cl)c1Cc1c(O)c(Cl)cc(Cl)c1Cl |  | 6.31 µM (active)
C=CCC1CCC(=O)N2CCCC12 (configuration not stated) | 6.13% [at 107 µM] (inactive) | 
CC[C@]1(O)C[C@@H]2CN(CCc3c([nH]c4ccccc34)[C@@](C(=O)OC)(c3cc4c(cc3OC)N(C)[C@H]3[C@@](O)(C(=O)OC)[C@H](OC(C)=O)[C@]5(CC)C=CCN6CC[C@]43[C@@H]65)C2)C1 |  | inactive and 22.4 µM (active)
COc1ccccc1-c1ccnc(-n2ncc(C(=O)NCCCN3CCOCC3)c2C)n1 | 3.84% (inactive) | 
c1ccc(CN2CCN(Cc3ccc4c(c3)CN(Cc3c[nH]c5ccccc35)CCO4)CC2)nc1 | -8.46% (inactive) | 
CC(C)C[C@@H](CC(=O)N[C@@H](CCC(=O)O)CC(=O)O)NC(=O)[C@@H]1CCCC[C@H]1NC(=O)C[C@@H](NC(=O)C[C@H](CO)NC(=O)[C@@H]1CCCC[C@H]1N)C(C)C | -3.83% (inactive) | 
COC(=O)c1c(OCc2ccc(F)cc2)cc(=O)n2c1CCN(Cc1ccc3cccnc3c1)CC2 | -12.1% (inactive) | 
Cc1cc2oc(=O)cc(-c3ccccc3)c2c(C)c1/C=C/c1ccc(F)cc1 | -26.5% (inactive) | 
COC1=C[C@H](C(=O)NCc2ccccc2)[C@@]2(C)Cc3ccccc3[C@@H]2CC1=O | -4.25% [at 8.59 µM] (inactive) | 
O=c1c(CN2CCOc3ccc(CN4CCC(Oc5cccnc5)CC4)cc3C2)coc2ccccc12 | -25.2% (inactive) | 
Cc1c(O)cc(O)c2c(=O)c(-c3ccc(O)cc3)coc12 | 9.52% (inactive) | 
C#C[C@]1(O)CC[C@H]2[C@@H]3CCC4=CC(=O)CC[C@@H]4[C@H]3CC[C@@]21CC | -26.1% (inactive) | 
COC12CC[C@@]3(C[C@@H]1C(C)(O)C(C)(C)C)[C@H]1Cc4ccc(O)c5c4[C@@]3(CCN1CC1CC1)[C@H]2O5 (some centres not stated) |  | 28.2 µM (active)
O=C1OCCN1C(=O)[C@H]1[C@H](c2ccc(F)cc2)C(c2ccccc2)=NN1c1ccc(Br)cc1 | -12.8% (inactive) | 
CC(=O)c1c(O)c(C)c(O)c(Cc2c(O)c3c(c(C(=O)/C=C/c4ccccc4)c2O)OC(C)(C)C=C3)c1O | inactive | 
CC(=O)OCC(=O)[C@@]1(O)CCC2C3CCC4=CC(=O)CC[C@@]4(C)[C@]3(F)C(O)C[C@]21C (some centres not stated) | 2.6% (inactive) | 
COc1c(O)c2c(=O)cc(OC)c3c4c(OC)cc(=O)c5c(O)c(OC)c6c(c(c1C[C@@](C)(O)[C@H]6C(C)=O)c23)c54 |  | 35.5 µM (active)
COc1ccc([C@@H](NC(=O)C(F)(F)F)C2CCCC=C2c2ccccc2)cc1OC (some centres not stated) | -11.1% [at 8.59 µM] (inactive) | 
COc1ccc(Nc2ncnc3ccc(OC)cc23)cc1 | 4.87% (inactive) | 
Fc1ccc(Cl)cc1-c1nc(Nc2ccncc2)c2nccnc2n1 | -20.8% (inactive) | 
COCC(=O)Nc1cc(C(=O)N2CCCC(c3ccccc3)CC2)c2c(c1)nc(-c1ccncc1)n2C (configuration not stated) | -11.7% (inactive) | 
O=C(O)CCC(=O)O | -0.191% (inactive) | 
CC(C)CNc1cccc2c1S(=O)(=O)N[C@H](CC(C)C)CO2 | 23.9% (inactive) | 
O=C1NC(CC(=O)N2CCC(n3c(C4CCC4)nc4cccnc43)CC2)c2ccccc21 (configuration not stated) | -11.6% (inactive) | 
COC1=C[C@H](C(=O)N[C@H]2CCCC[C@H]2NC(C)=O)[C@H](C)[C@@H](c2ccccc2)CC1=O | -1.51% [at 8.59 µM] (inactive) | 

SMILES | activity change, negative = inhibition | Potency
COc1ccc(-c2c(C)cc3oc(=O)cc(-c4ccccc4)c3c2C)cc1F | 8.65% (inactive) | 
Cc1ccc(/C(=C/CN2CCCC2)c2ccccn2)cc1 | inactive | 
COC(=O)C(C(=O)OC)[C@@H](NC=O)c1ccccc1 | 3.12% (inactive) | 
CC(C)NC[C@H](O)c1ccc2ccccc2c1 | inactive | 
COc1cc(C(=O)N2CCOCC2)cc(OC)c1OC | inactive | 
COc1ccc(C[C@H](N)C(=O)N[C@@H]2[C@H](O)[C@H](n3cnc4c(N(C)C)ncnc43)O[C@@H]2CO)cc1 |  | 2.51 µM (active)
O=c1cc(CN2CCCCCCC2)c2c(ccc3ccccc32)o1 | -12.8% (inactive) | 
Nc1nc2c(nc(Cl)n2C2OC(CO)C(O)C2O)c(=O)[nH]1 (configuration not stated) | -8.45% (inactive) | 
CC[C@H]1CN2CCc3cc(OC)c(OC)cc3[C@@H]2C[C@@H]1C[C@H]1NCCc2cc(OC)c(OC)cc21 |  | 0.1 µM (active)
CCCCCC(=O)N1C[C@H](n2cc(COC(=O)c3ccccc3)nn2)[C@@H](O)C[C@H]1c1ccc(Cl)cc1 | -9.09% (inactive) | 
CN(Cc1cccc2ncccc12)C(=O)c1cnn(-c2nccc(-c3ccccc3F)n2)c1C1CC1 |  | 12.6 µM (active)
CNC(=O)C[C@H]1C(=O)N(Cc2ccccc2)C[C@@H]1CSC | 7.21% (inactive) | 
C#C[C@]1(OC(=O)CCCCCC)CC[C@H]2[C@@H]3CCC4=CC(=O)CC[C@@H]4[C@H]3CC[C@@]21C |  | 31.6 µM (active)
NCCCNCCCCN(CCCN)/[N+]([O-])=N/O | 3.12% (inactive) | 
C[C@H]1Cc2c(COc3ccccc3)nc3c(c2CO1)CN(C(=O)Nc1cccc(C#N)c1)CC3 | -15.7% [at 8.59 µM] (inactive) and -11.7% [at 8.59 µM] (inactive) | 
C[C@@]12CC[C@H]3[C@@H](CC[C@]4(O)C[C@H](O)CC[C@@]34C=O)[C@]1(O)CC[C@@H]2C1=CC(=O)OC1 |  | 1.26 µM (active)
Nc1nc(/C(=C/CC(=O)O)C(=O)N[C@@H]2C(=O)N3C(C(=O)O)=CCS[C@H]23)cs1 | -7.09% (inactive) | 
COc1ccccc1-c1nc(NCCNC(C)=O)c2ccccc2n1 | 0.865% (inactive) | 
COc1ccccc1N1CCN(CCN2C(=O)c3ccccc3C(C)(C)C2=O)CC1 | inactive | 
NC(=O)C(=O)N/N=C/c1ccc([N+](=O)[O-])o1 | -13% (inactive) | 
CO[C@H]1[C@@H](O)[C@H](N)[C@@H](O[C@H]2O[C@H]([C@H](C)N)CC[C@H]2N)[C@H](O)[C@@H]1N(C)C(=O)CN | -19.4% (inactive) | 
CN[C@@H]1[C@@H](O)[C@@H](O[C@@H]2[C@H](O)[C@H](O[C@H]3OC(CN)=CC[C@H]3N)[C@@H](N)C[C@H]2N)OCC1(C)O (some centres not stated) | -1.11% (inactive) | 
O[C@H]1CN(CC2CCCCC2)[C@@H](c2ccccc2)C[C@H]1n1cc(-c2ccc(F)cc2)nn1 | -22.3% (inactive) | 
C=C(CCN1C=C(C(=O)OCC)C(c2ccccc2)NC1=O)OC (configuration not stated) | -11% [at 8.59 µM] (inactive) | 
C[C@H]1Cc2c(-c3ccccc3)nc3c(c2CO1)CN(S(=O)(=O)c1ccc(Cl)c2nonc12)CC3 | -12.5% [at 8.59 µM] (inactive) | 
